Measured values reported in PubChem BioAssay.
Values joined by “and” are separate entries in the source; they are usually repeats but may differ in a detail not shown here. Equal entries are not always repeated. Unmarked numbers belong to inactive results. Active and inactive are the calls of the source.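 How the source made its calls: active means thallium flux through the channel raised or lowered by more than 3 SD from vehicle-only wells, actives on both sides; inactive means the rest.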

Assays:
Assay in all cases: modulators of BK channel variants, profiling panel, selectivity assay, cell-based, U2OS BacMam, thallium flux, beta subunits (AID 1259406);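 further: initial slope of Thallos dye fluorescence rise after thallium is added; log ratio against the mean of 0.3% DMSO vehicle wells on the same plate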
F380Y/beta2Delta = conditions: at 30 µM
[1] = target: Calcium-activated potassium channel subunit alpha-1 (Homo sapiens) + Leucine-rich repeat-containing protein 26 (Homo sapiens) (UniProt Q12791+Q2I0M4); conditions: F380Y/Slo1WT/gamma1, at 30 µM
R275C = conditions: at 30 µM
R275C/beta1 = conditions: at 30 µM
R275C/beta2Delta = conditions: at 30 µM
F380Y/beta4 = conditions: at 30 µM
R275C/beta4 = conditions: at 30 µM
R275C/Slo1WT/beta2 = conditions: at 30 µM

Chain of Calcium-activated potassium channel subunit alpha-1 (Homo sapiens) + Leucine-rich repeat-containing protein 26 (Homo sapiens) (Q2I0M4 whole entry, looked up, one chain of several): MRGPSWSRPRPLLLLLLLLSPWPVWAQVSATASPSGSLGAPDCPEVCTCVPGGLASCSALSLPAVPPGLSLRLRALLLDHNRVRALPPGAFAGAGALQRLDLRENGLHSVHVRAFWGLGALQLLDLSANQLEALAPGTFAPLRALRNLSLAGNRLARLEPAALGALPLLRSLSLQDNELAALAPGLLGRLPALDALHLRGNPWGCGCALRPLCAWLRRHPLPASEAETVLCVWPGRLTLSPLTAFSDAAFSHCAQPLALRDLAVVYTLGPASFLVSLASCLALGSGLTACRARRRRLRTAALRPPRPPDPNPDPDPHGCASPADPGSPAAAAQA

| SMILES | log fold change Tl+ flux (F380Y/beta2Delta) | log fold change Tl+ flux [1] | log fold change Tl+ flux (R275C) | log fold change Tl+ flux (R275C/beta1) | log fold change Tl+ flux (R275C/beta2Delta) | log fold change Tl+ flux (F380Y/beta4) | log fold change Tl+ flux (R275C/beta4) | log fold change Tl+ flux (R275C/Slo1WT/beta2) |
| --- | --- | --- | --- | --- | --- | --- | --- | --- |
| Cc1ccc(NC(=O)c2ccc(CN3CCN(C)CC3)cc2)cc1Nc1nccc(-c2cccnc2)n1 | 0.0732 | -0.0387 | -0.00147 | 0.00665 | 0.0291 | – | – | – |
| C[C@]12C[C@H](O)[C@H]3[C@@H](CCC4=CC(=O)CC[C@@]43C)[C@@H]1CC[C@@H]2C(=O)CO | -0.00742 | 0.0373 | -0.04 | 0.00127 | 0.0285 | 0.0166 | 0.0631 | 0.00421 |
| COc1cc(OC)c(C(=O)CCCN2CCCC2)c(OC)c1 | -0.00493 | 0.0079 | 0.0465 | 0.0151 | 0.0392 | -0.0142 | 0.0301 | 0.0326 |
| CN1[C@@H]2CC[C@H]1CC(OC(=O)c1c[nH]c3ccccc13)C2 (stereo partly drawn) | 0.0725 | -0.0185 | -0.064 | 0.026 | 0.045 | 0.0611 | 0.0432 | 0.00303 |
| CCCc1c(OCCCCc2nn[nH]n2)ccc(C(C)=O)c1O | 0.0962 (active) | 0.186 (active) | 0.0659 | 0.282 (active) | 0.193 (active) | – | – | – |
| Cc1nccn1CC1CCc2c(c3ccccc3n2C)C1=O (stereo not drawn) | -0.00534 and 0.0144 | -0.0199 and 0.0181 | -0.0259 and 0.0252 | -0.00728 and 0.00537 | -0.00652 and 0.0192 | 0.0398 and -0.017 | -0.00238 and 0.0058 | 0.0288 and 0.00389 |
| NC1CCN(c2nc3c(cc2F)c(=O)c(C(=O)O)cn3-c2ccc(F)cc2F)C1 (stereo not drawn) | -0.101 | 0.0186 | -0.0155 | -0.00647 | -0.0395 | 0.00828 | -0.0109 | 0.0163 |
| CCCN1CCCC[C@H]1C(=O)Nc1c(C)cccc1C | 0.0505 | -0.0126 | 0.0086 | 0.0221 | 0.0105 | 0.0334 | 0.0113 | 0.0315 |
| CCc1oc2ccccc2c1C(=O)c1cc(Br)c(O)c(Br)c1 | 0.479 (active) | 0.428 (active) | 0.0187 | 0.704 (active) | 0.431 (active) | 0.628 (active) | 0.722 (active) | 0.347 (active) |
| CN(C)CCCSc1ccccc1NC(=O)/C=C/c1ccccc1 | 0.0654 | 0.0123 | 0.063 | 0.0477 | 0.0394 | – | – | – |
| COc1cc(C(=O)NS(=O)(=O)c2ccccc2C)ccc1Cc1cn(C)c2ccc(NC(=O)OC3CCCC3)cc12 | 0.327 (active) | 0.314 (active) | -0.0565 | 0.581 (active) | 0.38 (active) | 0.428 (active) | 0.546 (active) | 0.0699 |
| O=C(O)CCNC(=O)c1ccc(N=Nc2ccc(O)c(C(=O)O)c2)cc1 | -0.00246 | 0 | -0.0367 | 0.0608 | 0.0174 | 0.0201 | 0.00146 | 0.0188 |
| CC1CCN(CCCC(=O)c2ccc(F)cc2)CC1 | 0.0189 | 0.000816 | 0.0359 | -0.0458 | 0.0277 | – | – | – |
| CC(C)(C)NC(=O)[C@H]1CC[C@H]2[C@@H]3CC[C@H]4NC(=O)C=C[C@]4(C)[C@H]3CC[C@]12C | 0.0468 | -0.00445 | -0.0443 | -0.0219 | 0.0533 | 0.00105 | 0.00132 | -0.0253 |
| CN(C)CC[C@@H](c1ccc(Cl)cc1)c1ccccn1 | 0.0413 | -0.00445 | -0.0353 | 0.0461 | 0.00905 | 0.0471 | 0.0349 | 0.0166 |
| CN1CCC(=C2c3ccccc3CCc3sccc32)CC1 | -0.0147 | 0.0222 | -0.0315 | 0.0886 | 0.0371 | – | – | – |
| CC(C)(C#N)c1cc(Cn2cncn2)cc(C(C)(C)C#N)c1 | 0.0269 | 0.043 | -0.0232 | 0.00836 | 0.00182 | -0.0138 | -0.00704 | -0.000892 |
| CN(C)CC/C=C1/c2ccccc2COc2ccc(CC(=O)O)cc21 | 0.053 | 0.00396 | -0.0501 | 0.0368 | 0.00503 | 0.0784 | 0.0335 | 0.0239 |
| Nc1nc(N)nc(-c2cc(Cl)ccc2Cl)n1 | -0.0416 | -0.0223 | -0.0835 | -0.0137 | -0.0163 | -0.00342 | -0.0246 | -0.0527 |
| CCN(CC)CCNC(=O)c1cc(Cl)c(N)cc1OC | -0.0588 | 0.0156 | 0.0337 | -0.0145 | -0.0122 | -0.0267 | -0.0991 | -0.0439 |
| Cn1c(NCCN(CCO)CCCc2ccc([N+](=O)[O-])cc2)cc(=O)n(C)c1=O | -0.007 | 0.0127 | -0.128 (active) | -0.0368 | 0.012 | -0.0379 | -0.00107 | 0.0338 |
